In PMC7862700, “An all-to-all approach to the identification of sequence-specific readers for epigenetic DNA modifications on cytosine”:

Legend:
Experiment in all cases: DAPPL (digital affinity profiling via proximity ligation, sequencing); 10 mM Tris-HCl pH 7.5, 50 mM NaCl, 1 mM DTT, 4% glycerol, room temperature, 30 min; GST-TFs on glutathione beads, 16-mer random dsDNA library, 0.1% formaldehyde crosslink after washing; high values mean tight binding
FEV = molecular target: T1, FEV (Homo sapiens, UniProt Q99581 1-238); settings: protein: recombinant; tags: N-terminal GST; dsDNA, one strand shown
T1 sequence: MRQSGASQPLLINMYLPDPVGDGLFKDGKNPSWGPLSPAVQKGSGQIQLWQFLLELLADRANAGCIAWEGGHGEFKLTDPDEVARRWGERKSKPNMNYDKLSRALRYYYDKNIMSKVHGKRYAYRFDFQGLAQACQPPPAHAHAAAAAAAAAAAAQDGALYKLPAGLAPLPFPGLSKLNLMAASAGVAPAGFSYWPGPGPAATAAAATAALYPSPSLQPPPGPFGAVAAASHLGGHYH
Outline: (§1)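 Yeast served to express human transcription factors as GST fusions, which were then captured on glutathione beads and labelled with DNA barcodes. Pooled with a tag-only sample, they were incubated with 200 nmole of a 16-mer random double-stranded DNA library for 30 min at room temperature in Tris/NaCl/DTT/glycerol buffer, washed, crosslinked with 0.1% formaldehyde, ligated by proximity, amplified by PCR and sequenced. Dividing each hexamer's read frequency for a factor by its frequency for the tag-only sample gives the binding signal.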

ETV5 = ETV5 (Homo sapiens, UniProt P41161 1-510); settings: protein: recombinant; tags: N-terminal GST; dsDNA, one strand shown
Outline: as §1

HSF1 = HSF1 (Homo sapiens, UniProt Q00613 1-529); settings: protein: recombinant; tags: N-terminal GST; chain copies: 3; dsDNA, one strand shown
Outline: as §1

SPIC = molecular target: T2, SPIC (Homo sapiens, UniProt Q8N5J4 1-248); settings: protein: recombinant; tags: N-terminal GST; dsDNA, one strand shown
T2 sequence: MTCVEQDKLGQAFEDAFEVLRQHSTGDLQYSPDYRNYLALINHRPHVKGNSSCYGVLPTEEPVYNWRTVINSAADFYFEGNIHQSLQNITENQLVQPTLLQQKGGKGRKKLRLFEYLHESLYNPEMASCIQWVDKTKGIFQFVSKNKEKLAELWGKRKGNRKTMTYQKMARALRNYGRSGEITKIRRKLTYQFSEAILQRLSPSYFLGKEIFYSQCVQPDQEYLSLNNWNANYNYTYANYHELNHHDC
Outline: as §1

ELF4 = ELF4 (Homo sapiens, UniProt Q99607 1-663); settings: protein: recombinant; tags: N-terminal GST; dsDNA, one strand shown
Outline: as §1

ELK4 = molecular target: T3, ELK4 (Homo sapiens, UniProt P28324-2 1-405); settings: protein: recombinant; tags: N-terminal GST; dsDNA, one strand shown
T3 sequence: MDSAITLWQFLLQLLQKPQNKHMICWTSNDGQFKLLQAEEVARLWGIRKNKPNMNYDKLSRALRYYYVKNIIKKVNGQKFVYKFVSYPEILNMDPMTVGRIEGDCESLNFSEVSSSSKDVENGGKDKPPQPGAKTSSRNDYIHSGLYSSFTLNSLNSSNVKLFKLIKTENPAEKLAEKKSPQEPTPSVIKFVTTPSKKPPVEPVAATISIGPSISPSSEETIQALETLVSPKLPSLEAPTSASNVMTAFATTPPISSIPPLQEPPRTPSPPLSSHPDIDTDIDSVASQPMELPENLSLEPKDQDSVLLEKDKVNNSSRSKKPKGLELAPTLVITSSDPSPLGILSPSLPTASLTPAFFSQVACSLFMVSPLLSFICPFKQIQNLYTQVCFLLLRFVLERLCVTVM
Outline: as §1

ETV2 = molecular target: T4, ETV2 (Homo sapiens, UniProt O00321 1-342); settings: protein: recombinant; tags: N-terminal GST; dsDNA, one strand shown
T4 sequence: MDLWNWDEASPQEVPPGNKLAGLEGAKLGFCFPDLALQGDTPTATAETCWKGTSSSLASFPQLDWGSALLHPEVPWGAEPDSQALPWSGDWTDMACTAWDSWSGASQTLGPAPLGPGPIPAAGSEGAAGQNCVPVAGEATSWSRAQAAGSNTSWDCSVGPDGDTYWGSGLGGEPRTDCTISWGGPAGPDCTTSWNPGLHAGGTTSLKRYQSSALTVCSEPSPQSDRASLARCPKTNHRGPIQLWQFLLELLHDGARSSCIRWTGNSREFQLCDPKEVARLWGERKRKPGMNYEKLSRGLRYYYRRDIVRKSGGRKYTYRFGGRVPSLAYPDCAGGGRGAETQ
Outline: as §1

ELF3 = molecular target: T5, ELF3 (Homo sapiens, UniProt P78545 1-371); settings: protein: recombinant; tags: N-terminal GST; dsDNA, one strand shown
T5 sequence: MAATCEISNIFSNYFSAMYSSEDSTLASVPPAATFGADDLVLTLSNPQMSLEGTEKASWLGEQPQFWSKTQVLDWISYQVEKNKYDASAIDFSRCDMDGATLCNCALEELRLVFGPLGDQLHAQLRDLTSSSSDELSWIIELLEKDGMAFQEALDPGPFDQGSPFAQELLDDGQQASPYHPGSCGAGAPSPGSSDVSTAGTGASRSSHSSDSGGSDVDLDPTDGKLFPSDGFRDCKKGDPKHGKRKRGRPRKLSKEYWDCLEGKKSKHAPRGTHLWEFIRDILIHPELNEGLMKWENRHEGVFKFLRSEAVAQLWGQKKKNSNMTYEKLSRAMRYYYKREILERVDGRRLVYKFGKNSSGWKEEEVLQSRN
Outline: as §1

CRX = CRX (Homo sapiens, UniProt O43186 1-299); settings: protein: recombinant; tags: N-terminal GST; dsDNA, one strand shown
Outline: as §1

ETV1 = ETV1 (Homo sapiens, UniProt P50549 1-477); settings: protein: recombinant; tags: N-terminal GST; dsDNA, one strand shown
Outline: as §1

ERF = molecular target: T6, ERF (Homo sapiens, UniProt P50548 1-548); settings: protein: recombinant; tags: N-terminal GST; dsDNA, one strand shown
T6 sequence: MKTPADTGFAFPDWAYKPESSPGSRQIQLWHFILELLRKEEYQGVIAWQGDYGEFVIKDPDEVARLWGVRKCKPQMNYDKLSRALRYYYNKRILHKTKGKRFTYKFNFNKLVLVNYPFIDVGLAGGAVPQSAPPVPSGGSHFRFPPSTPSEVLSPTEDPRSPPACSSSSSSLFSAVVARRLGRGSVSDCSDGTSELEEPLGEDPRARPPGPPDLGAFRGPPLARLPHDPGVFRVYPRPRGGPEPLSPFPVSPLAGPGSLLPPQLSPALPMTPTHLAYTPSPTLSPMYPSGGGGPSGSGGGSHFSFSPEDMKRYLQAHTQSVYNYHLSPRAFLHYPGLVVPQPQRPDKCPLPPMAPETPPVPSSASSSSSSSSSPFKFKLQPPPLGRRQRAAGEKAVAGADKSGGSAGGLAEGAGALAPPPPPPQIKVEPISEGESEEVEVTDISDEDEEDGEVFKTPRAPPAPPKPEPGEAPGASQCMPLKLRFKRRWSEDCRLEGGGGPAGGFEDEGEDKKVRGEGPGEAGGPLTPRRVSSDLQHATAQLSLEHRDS
Outline: as §1

ETV3L = molecular target: T7, ETV3L (Homo sapiens, UniProt Q6ZN32 1-361); settings: protein: recombinant; tags: N-terminal GST; dsDNA, one strand shown
T7 sequence: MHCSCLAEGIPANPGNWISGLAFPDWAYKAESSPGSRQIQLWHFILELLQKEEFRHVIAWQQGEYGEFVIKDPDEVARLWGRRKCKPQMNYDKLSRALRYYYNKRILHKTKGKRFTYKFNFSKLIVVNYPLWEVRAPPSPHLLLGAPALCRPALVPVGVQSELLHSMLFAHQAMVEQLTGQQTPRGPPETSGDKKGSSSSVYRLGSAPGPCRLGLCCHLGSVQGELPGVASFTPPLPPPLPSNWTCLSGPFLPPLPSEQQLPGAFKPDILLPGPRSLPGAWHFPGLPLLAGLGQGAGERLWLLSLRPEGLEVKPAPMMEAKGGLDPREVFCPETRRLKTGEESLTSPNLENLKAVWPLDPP
Outline: as §1

ETS2 = molecular target: T8, ETS2 (Homo sapiens, UniProt P15036 1-469); settings: protein: recombinant; tags: N-terminal GST; dsDNA, one strand shown
T8 sequence: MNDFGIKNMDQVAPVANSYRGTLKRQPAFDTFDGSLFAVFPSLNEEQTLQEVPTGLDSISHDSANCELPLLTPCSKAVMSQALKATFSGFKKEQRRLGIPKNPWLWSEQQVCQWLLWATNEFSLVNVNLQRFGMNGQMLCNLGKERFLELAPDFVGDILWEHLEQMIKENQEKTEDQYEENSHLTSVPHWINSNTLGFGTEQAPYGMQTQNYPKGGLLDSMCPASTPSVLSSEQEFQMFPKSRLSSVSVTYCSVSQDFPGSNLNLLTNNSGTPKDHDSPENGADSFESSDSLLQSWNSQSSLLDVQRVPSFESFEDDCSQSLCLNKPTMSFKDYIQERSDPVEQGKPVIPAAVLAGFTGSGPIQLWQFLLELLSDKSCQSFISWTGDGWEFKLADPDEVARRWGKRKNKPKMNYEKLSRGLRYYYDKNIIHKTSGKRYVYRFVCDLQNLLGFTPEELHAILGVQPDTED
Outline: as §1

SPDEF = molecular target: T9, SPDEF (Homo sapiens, UniProt O95238 1-335); settings: protein: recombinant; tags: N-terminal GST; dsDNA, one strand shown
T9 sequence: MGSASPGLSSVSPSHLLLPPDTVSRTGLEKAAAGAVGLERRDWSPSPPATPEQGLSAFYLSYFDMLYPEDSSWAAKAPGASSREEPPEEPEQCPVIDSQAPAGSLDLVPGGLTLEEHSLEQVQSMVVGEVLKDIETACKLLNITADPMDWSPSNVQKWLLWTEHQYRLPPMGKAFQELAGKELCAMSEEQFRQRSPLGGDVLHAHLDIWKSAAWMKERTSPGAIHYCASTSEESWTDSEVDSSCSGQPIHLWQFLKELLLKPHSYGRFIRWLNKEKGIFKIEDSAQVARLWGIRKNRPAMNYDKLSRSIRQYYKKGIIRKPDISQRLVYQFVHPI
Outline: as §1

ETV7 = molecular target: T10, ETV7 (Homo sapiens, UniProt Q9Y603 1-341); settings: protein: recombinant; tags: N-terminal GST; dsDNA, one strand shown
T10 sequence: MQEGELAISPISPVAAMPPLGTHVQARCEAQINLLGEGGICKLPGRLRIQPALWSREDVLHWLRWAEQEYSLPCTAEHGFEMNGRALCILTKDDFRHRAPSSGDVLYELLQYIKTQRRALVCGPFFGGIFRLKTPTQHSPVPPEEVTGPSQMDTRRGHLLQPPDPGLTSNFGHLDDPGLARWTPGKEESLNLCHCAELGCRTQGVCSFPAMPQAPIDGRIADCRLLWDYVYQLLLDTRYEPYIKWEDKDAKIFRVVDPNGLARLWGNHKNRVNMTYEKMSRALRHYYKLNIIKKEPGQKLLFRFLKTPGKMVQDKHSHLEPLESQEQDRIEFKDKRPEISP
Outline: as §1

ETV3 = molecular target: T11, ETV3 (Homo sapiens, UniProt P41162-2 1-143); settings: protein: recombinant; tags: N-terminal GST; dsDNA, one strand shown
T11 sequence: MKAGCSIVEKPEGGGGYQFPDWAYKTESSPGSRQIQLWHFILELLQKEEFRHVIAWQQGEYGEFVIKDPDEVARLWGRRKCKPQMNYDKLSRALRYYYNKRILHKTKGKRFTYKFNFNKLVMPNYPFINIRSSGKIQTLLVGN
Outline: as §1

ETV6 = ETV6 (Homo sapiens, UniProt P41212 1-452); settings: protein: recombinant; tags: N-terminal GST; dsDNA, one strand shown
Outline: as §1

ETV6, sequence (P41212 whole entry): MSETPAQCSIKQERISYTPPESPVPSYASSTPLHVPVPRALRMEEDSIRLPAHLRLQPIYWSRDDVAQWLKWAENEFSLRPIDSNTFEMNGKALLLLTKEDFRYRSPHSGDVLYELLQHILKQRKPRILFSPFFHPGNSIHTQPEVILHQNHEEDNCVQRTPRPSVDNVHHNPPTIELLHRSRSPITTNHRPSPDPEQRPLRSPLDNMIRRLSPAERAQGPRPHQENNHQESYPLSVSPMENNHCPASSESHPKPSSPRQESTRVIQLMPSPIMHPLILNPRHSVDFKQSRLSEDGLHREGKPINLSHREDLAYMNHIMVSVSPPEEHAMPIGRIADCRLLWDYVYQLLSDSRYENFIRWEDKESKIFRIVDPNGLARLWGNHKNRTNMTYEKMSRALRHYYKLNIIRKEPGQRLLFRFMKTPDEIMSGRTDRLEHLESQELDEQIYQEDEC
CRX, sequence (O43186 whole entry): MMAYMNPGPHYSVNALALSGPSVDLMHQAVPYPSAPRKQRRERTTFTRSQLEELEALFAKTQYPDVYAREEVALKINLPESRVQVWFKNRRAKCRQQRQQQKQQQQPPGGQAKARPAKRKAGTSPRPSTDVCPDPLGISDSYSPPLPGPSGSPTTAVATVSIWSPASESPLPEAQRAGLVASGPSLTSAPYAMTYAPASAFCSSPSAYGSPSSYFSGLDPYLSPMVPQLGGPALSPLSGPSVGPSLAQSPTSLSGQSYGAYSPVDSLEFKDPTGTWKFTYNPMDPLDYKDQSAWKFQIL
ETV5, sequence (P41161 whole entry): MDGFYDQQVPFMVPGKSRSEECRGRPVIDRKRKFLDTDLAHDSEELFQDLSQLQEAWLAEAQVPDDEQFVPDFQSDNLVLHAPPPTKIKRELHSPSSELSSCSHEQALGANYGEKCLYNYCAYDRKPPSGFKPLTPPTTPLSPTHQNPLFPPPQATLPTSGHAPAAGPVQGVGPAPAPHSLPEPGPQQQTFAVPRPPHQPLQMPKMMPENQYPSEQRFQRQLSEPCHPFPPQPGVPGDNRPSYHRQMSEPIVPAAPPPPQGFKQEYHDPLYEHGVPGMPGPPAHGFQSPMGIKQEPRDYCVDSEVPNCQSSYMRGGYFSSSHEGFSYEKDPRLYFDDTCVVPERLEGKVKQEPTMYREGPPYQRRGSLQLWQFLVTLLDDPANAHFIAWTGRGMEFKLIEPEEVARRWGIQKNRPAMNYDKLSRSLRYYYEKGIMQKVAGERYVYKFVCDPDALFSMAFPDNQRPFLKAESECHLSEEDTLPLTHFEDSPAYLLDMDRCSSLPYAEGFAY
ELF4, sequence (Q99607 whole entry): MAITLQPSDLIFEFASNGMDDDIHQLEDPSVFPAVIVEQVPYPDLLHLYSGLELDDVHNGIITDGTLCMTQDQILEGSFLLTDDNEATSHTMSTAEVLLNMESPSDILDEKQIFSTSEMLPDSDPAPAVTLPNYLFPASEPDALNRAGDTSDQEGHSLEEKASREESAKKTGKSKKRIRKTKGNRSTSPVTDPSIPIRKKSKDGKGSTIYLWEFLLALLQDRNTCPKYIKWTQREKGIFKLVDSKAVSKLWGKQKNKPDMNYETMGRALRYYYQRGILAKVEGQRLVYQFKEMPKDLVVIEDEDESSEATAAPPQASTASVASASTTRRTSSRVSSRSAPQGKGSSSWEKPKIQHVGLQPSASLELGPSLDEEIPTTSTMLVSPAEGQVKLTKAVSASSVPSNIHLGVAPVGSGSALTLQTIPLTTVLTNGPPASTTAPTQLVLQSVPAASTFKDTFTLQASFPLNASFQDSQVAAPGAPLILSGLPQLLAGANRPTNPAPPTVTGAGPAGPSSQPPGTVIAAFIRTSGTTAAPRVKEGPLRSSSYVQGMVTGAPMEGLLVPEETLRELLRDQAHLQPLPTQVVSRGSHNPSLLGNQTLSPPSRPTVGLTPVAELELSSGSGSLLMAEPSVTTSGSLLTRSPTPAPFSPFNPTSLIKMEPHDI
ETV1, sequence (P50549 whole entry): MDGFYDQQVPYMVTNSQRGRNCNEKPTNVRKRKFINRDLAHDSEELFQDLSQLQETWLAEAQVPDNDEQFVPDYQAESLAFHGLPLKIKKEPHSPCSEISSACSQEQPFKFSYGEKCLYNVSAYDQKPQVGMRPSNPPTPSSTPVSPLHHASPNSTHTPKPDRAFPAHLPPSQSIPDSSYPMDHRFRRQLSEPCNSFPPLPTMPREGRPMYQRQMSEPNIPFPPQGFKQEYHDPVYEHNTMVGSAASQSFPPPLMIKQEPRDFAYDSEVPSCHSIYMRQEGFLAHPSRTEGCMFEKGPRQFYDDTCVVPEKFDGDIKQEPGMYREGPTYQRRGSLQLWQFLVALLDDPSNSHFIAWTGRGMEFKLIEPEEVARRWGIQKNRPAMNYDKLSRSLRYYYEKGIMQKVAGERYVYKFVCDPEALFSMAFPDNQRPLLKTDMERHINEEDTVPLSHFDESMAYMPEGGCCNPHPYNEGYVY
HSF1, sequence (Q00613 whole entry): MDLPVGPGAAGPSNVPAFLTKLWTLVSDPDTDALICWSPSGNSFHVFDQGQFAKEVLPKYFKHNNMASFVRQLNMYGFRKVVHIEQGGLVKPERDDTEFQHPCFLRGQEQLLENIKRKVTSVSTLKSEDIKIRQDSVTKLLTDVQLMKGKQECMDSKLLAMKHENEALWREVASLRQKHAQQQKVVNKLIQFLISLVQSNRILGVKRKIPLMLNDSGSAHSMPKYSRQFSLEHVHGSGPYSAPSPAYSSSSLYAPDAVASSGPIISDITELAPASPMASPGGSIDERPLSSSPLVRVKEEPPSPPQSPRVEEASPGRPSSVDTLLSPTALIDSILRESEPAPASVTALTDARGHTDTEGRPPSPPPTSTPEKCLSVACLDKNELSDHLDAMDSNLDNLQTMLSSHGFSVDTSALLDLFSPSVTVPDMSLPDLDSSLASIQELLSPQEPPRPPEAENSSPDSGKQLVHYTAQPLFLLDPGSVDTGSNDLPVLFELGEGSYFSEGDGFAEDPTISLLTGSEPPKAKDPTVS

Sequence	binding signal (FEV)	binding signal (ETV5)	binding signal (HSF1)	binding signal (SPIC)	binding signal (ELF4)	binding signal (ELK4)	binding signal (ETV2)	binding signal (ELF3)	binding signal (CRX)	binding signal (ETV1)	binding signal (ERF)	binding signal (ETV3L)	binding signal (ETS2)	binding signal (SPDEF)	binding signal (ETV7)	binding signal (ETV3)	binding signal (ETV6)
AGCTCA	1.08 fold enrichment (6-mer frequency, TF over GST control)	1.1 fold enrichment (6-mer frequency, TF over GST control)	1.22 fold enrichment (6-mer frequency, TF over GST control)	1.08 fold enrichment (6-mer frequency, TF over GST control)	1.16 fold enrichment (6-mer frequency, TF over GST control)	1.27 fold enrichment (6-mer frequency, TF over GST control)	1.25 fold enrichment (6-mer frequency, TF over GST control)	1.11 fold enrichment (6-mer frequency, TF over GST control)	1.45 fold enrichment (6-mer frequency, TF over GST control)	1.24 fold enrichment (6-mer frequency, TF over GST control)	1.08 fold enrichment (6-mer frequency, TF over GST control)	1.08 fold enrichment (6-mer frequency, TF over GST control)	1.13 fold enrichment (6-mer frequency, TF over GST control)	1.08 fold enrichment (6-mer frequency, TF over GST control)	1.03 fold enrichment (6-mer frequency, TF over GST control)	1.15 fold enrichment (6-mer frequency, TF over GST control)	1.1 fold enrichment (6-mer frequency, TF over GST control)
ACCGAA	1.05 fold enrichment (6-mer frequency, TF over GST control)	1.06 fold enrichment (6-mer frequency, TF over GST control)	1.25 fold enrichment (6-mer frequency, TF over GST control)	1.12 fold enrichment (6-mer frequency, TF over GST control)	1.03 fold enrichment (6-mer frequency, TF over GST control)	1.06 fold enrichment (6-mer frequency, TF over GST control)	1.19 fold enrichment (6-mer frequency, TF over GST control)	1.11 fold enrichment (6-mer frequency, TF over GST control)	1.08 fold enrichment (6-mer frequency, TF over GST control)	1.05 fold enrichment (6-mer frequency, TF over GST control)	1.09 fold enrichment (6-mer frequency, TF over GST control)	1.04 fold enrichment (6-mer frequency, TF over GST control)	1.07 fold enrichment (6-mer frequency, TF over GST control)			1.02 fold enrichment (6-mer frequency, TF over GST control)	1 fold enrichment (6-mer frequency, TF over GST control)
